Assay [1] addresses Mitogen-activated protein kinase 10 (Mus musculus) (UniProt Q61831). Briefly: JNK3 AlphaScreen Assay (AID 530; active = well fitted curve in either direction with a large enough effect, not every such curve was filed as active;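 also: kinase came from lysate of stimulated human HepG2 cells; % is scaled to controls: 0 for no effect and ±100 for the full control effect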). Particulars: JNK3 lysate, c-Jun phosphorylation; series mostly up to 57.1 µM. A digest of the protocol: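 Phosphorylation of biotinylated GST-cJun(1-79) at Ser73 is measured by AlphaScreen proximity luminescence. Enzyme is JNK3 in HepG2 lysates activated with interleukin-1beta and tumor necrosis factor alpha; ATP is 10 uM final.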

The nature of assay [2]: Cell Viability - N2a (AID 540).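 Also: cells exposed to compound for 40 h at 37 °C; plate controls were DMSO alone for no effect and tamoxifen control for full effect; nearly all actives have a fitted effect of over 45% in size.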 Particulars: N2a mouse neuroblastoma cell viability; at 92.2 µM (top of the series). A digest of the protocol: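 Cytotoxicity was scored as loss of cellular ATP in N2a cells, a mouse neuroblastoma line. Compounds are applied in a qHTS concentration series for 40 hr at 37 °C.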
A short description of assay [3]: Cell Viability - NIH 3T3 (AID 541).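 Also: cells exposed to compound for 40 hours; plate controls were DMSO alone for no effect and tamoxifen positive control for full effect; nearly all actives have a fitted effect of over 25% in size.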 Particulars: NIH 3T3 cell viability, qHTS; at 92.2 µM (top of the series). A digest of the protocol:
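Cells seeded at 1000/well, rested 5 hr at 37 °C, then dosed and incubated 40 hr at 37 °C. CellTiter-Glo added, 20 min room temperature, luminescence read. AC50 by Hill fit.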
On the technique in general: Quantitative high-throughput screening tests each substance at several concentrations.

A short description of assay [4]: Cell Viability - Renal Proximal Tubule (AID 545).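 Also: cells exposed to compound for 40 hours; nearly all actives have a fitted effect of over 40% in size.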 Particulars: renal proximal tubule cells viability; series mostly up to 91.7 µM. A digest of the protocol: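 Viability taken as intracellular ATP (CellTiter-Glo luminescence) after 40 hr, 37 °C compound treatment of primary proximal tubule cells from rat kidney, 1000 cells/well; Hill-equation fits of qHTS concentration-response data gave AC50.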

Assay [5] in a line: Cellular Toxicity (caspase-3) Jurkat (AID 655).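 Also: cells exposed to compound for 16 h at 37 °C before reading.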 Particulars: Jurkat caspase-3 activation, luminescence, DMSO = 0%, tamoxifen = 100%; series mostly up to 92.2 µM. The essentials:
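Luminescent Caspase-Glo 3/7 read-out (20 min, room temperature) after 16 h compound treatment at 37 C of 5000 Jurkat cells per well. AC50 derived by Hill-equation fitting, scaled between DMSO basal and 100 uM tamoxifen stimulation.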

Assay [6] in a line: Cellular Toxicity (caspase-3) Mesangial (AID 660).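 Also: combined caspase 3 and 7 activity read by Caspase-Glo luminescence; cells exposed to compound for 16 h before the caspase read.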 Particulars: mesangial cells, normalized: DMSO 0%, 100 µM tamoxifen 100%; series mostly up to 91.7 µM. A digest of the protocol: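 Seed cells derived from normal human renal glomeruli, incubate 5 h, add compounds across concentrations and incubate 16 h at 37 °C. Caspase 3/7 activation is then quantified by luciferase light, with AC50 derived by Hill modeling.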

Assay [7] can be described thus: Cell Viability - LYMP2-001 (AID 921).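 Also: 0% = DMSO only and full inhibition = tetraoctylammonium bromide control wells; nearly all actives have a fitted effect of over 70% in size.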 Particulars: LYMP2-001 lymphoblastoid cell viability; series mostly up to 92.2 µM. The essentials:
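Cellular ATP loss read by luciferase luminescence after 24 h compound exposure at 37 C in complete medium. LYMP2-001 lymphoblastoid cells, 2500/well; qHTS concentration-response data fitted with Hill equation for AC50.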

The nature of assay [8]: MultiTox-Fluor Cytotoxicity Assay - LYMP1-002 - Dead Cells (AID 960).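 Also: 0% = DMSO and 100% = tetraoctylammonium bromide; nearly all actives have a fitted effect of over 60% in size.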 Particulars: LYMP1-002 lymphoblastoid cells, dead-cell protease fluorescence; series mostly up to 46.1 µM. A digest of the protocol: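 Cells were plated, rested 5 hr, then treated with compound dilution series for 16 hr at 37 C. After adding substrate reagent and 60 min at room temperature, dead-cell protease fluorescence gave concentration-response curves fitted by the Hill equation.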

Assay [9] can be described thus: Cell Viability - LYMP1-003 - Assay at 40 hr (AID 964). Also: % is scaled to controls: 0 for no effect and ±100 for the full control effect; nearly all actives have a fitted effect of over 60% in size. Particulars: LYMP1-003 lymphoblastoid viability; series mostly up to 92.2 µM. The essentials: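 Luminescent ATP signal (CellTiter-Glo) served as the viability read-out after 40 hr compound treatment of human lymphoblastoid LYMP1-003 cells at 37 C. Decreases in ATP were fitted with the Hill equation to give AC50.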

Assay [10] in a line: Cell Viability - LYMP2-007 (AID 979).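 Also: cells exposed to compound for 24 h before reading; 0% = DMSO only and the negative end = 92 µM tetraoctylammonium bromide; nearly all actives have a fitted effect of over 60% in size.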 Particulars: LYMP2-007 lymphoblastoid cell viability; series mostly up to 92.2 µM. A digest of the protocol:
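Cells are seeded at 2500 per well and rested 5 hr. Compounds are then added over a concentration series for 24 hr at 37 C. CellTiter-Glo is added for 30 min at room temperature before luminescence reading.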

The nature of assay [11]: Cell Viability - LYMP2-012 (AID 982).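 Also: cellular ATP by luciferase luminescence where a drop means cytotoxicity; cells exposed to compound for one day before reading; 0% = DMSO only and full loss = 92 µM tetraoctylammonium bromide; nearly all actives have a fitted effect of over 55% in size.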 Particulars: LYMP2-012 lymphoblastoid cell viability qHTS; series mostly up to 92.2 µM.
The target of assay [12] is Peroxisome proliferator-activated receptor gamma (Homo sapiens) (UniProt P37231). Briefly: qHTS assay for small molecule agonists of peroxisome proliferator-activated receptor gamma signaling (AID 588536; active = well fitted curve in the direction sought with a large enough effect in the signal ratio, with a control signal flat, not every such curve was filed as active; the % refers to the signal ratio;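 also: 0% = DMSO basal wells and 100% = rosiglitazone at 2 µM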). Particulars: HEK293 PPARg-UAS-bla, beta-lactamase ratio, 16 h, percent of rosiglitazone response, DMSO as zero; series mostly up to 76.7 µM. A digest of the protocol: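 Cells were plated and held 6–6.5 h at 37 C, then compounds were added as a titration series. After a further 16 h, CCF4 dye was loaded for 2 h at room temperature and emission at 460/530 nm recorded.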
Sequence of Peroxisome proliferator-activated receptor gamma (Homo sapiens) (P37231 whole entry, looked up): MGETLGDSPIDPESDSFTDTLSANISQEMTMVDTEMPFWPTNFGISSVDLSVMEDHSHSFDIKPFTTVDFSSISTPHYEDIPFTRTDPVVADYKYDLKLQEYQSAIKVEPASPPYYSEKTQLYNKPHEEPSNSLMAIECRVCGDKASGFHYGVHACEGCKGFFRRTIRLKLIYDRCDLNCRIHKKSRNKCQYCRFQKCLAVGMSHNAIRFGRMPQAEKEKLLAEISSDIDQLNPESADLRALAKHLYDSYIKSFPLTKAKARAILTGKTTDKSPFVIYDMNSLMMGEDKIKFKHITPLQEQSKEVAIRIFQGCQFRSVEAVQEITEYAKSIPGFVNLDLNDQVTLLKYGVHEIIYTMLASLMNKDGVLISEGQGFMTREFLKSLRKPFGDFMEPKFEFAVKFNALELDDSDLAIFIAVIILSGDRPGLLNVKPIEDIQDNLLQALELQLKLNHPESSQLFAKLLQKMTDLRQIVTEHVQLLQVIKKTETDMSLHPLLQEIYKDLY

Assay [13] can be described thus: qHTS assay for small molecule antagonists of retinoid X receptor alpha signaling (AID 588546; active = well fitted inhibition curve with a large enough effect in the signal ratio, with a control signal flat, not every such curve was filed as active; the % refers to the signal ratio;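 also: cells stimulated with 9-cis-retinoic acid as agonist; % is scaled to controls: 0 for no effect and ±100 for the full control effect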). The note with it: HEK293T RXRa-UAS-bla, beta-lactamase ratio, antagonist mode; measured here: W530 green channel, cytotoxicity proxy. The essentials:
(§1)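 Beta-lactamase reporter inhibition, read as CCF4 fluorescence ratio (ex 405, em 460/530 nm) after 2 h at RT. HEK293T UAS-bla cells, 2500/well, were stimulated with 9-cis-RA at 500 or 100 nM final alongside test compound for 18 h at 37 C.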

Assay [14] deals with Retinoic acid receptor RXR-alpha (Homo sapiens) (UniProt P19793). The assay is described as above. Particulars: HEK293T RXRa-UAS-bla, beta-lactamase ratio, antagonist mode. A digest of the protocol:
as §1

The target of assay [15] is Voltage-gated inwardly rectifying potassium channel KCNH2 (Homo sapiens) (UniProt Q12809). Briefly: qHTS Assay for Small Molecule Inhibitors of the Human hERG Channel Activity (AID 588834).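 Also: lower thallium flux fluorescence means stronger hERG block; nearly all actives have a fitted effect of over 50% in size.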 Also: potency is read from the fitted curve at half-maximal effect. Particulars: U2OS BacMam hERG, FluxOR thallium flux fluorescence; series mostly up to 46.1 µM. The essentials: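 hERG block measured as reduced thallium-dye (FluxOR) fluorescence after stimulation buffer addition, read over 2 min. Cells were hERG-BacMam-transduced U2OS exposed to compound ~10 min […]; concentration-response fitted with Hill equation for AC50.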
Sequence of Voltage-gated inwardly rectifying potassium channel KCNH2 (Homo sapiens) (Q12809 whole entry, looked up): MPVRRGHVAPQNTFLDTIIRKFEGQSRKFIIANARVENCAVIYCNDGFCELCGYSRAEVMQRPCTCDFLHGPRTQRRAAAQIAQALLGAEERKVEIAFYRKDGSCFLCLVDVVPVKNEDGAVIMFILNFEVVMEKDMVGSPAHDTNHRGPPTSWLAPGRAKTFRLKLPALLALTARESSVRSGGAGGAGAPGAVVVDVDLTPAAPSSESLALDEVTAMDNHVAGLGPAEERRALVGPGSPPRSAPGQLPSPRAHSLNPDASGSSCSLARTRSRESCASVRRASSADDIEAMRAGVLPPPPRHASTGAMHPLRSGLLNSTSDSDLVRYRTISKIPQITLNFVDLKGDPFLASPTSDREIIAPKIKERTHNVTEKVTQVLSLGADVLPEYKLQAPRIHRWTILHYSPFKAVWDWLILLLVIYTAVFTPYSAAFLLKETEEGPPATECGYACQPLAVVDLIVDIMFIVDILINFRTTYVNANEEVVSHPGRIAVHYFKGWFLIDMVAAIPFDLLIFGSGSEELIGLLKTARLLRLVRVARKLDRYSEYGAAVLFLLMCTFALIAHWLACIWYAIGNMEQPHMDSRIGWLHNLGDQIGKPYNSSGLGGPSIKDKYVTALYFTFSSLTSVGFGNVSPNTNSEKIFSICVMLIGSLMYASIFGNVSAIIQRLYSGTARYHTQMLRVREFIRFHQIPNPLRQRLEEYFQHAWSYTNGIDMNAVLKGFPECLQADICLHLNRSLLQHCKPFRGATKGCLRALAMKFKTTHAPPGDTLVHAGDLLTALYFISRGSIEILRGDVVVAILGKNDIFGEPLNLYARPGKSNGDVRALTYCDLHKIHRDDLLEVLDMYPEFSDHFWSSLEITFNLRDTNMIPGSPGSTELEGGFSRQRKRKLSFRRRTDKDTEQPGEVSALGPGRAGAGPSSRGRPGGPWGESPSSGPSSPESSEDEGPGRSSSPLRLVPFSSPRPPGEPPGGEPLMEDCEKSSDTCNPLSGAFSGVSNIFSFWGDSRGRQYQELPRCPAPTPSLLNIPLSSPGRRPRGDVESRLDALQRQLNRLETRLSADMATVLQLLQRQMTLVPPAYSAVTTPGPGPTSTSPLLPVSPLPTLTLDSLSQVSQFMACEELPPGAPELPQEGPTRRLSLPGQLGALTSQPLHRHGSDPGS

Assay [16] can be described thus: qHTS assay for small molecule activators of the nuclear factor-kappa B (NF-kB) signaling pathway (AID 651749; active = well fitted activation curve with a large enough effect in the signal ratio; the % refers to the signal ratio; also: % of control where 0% means no effect). The note with it: NF-kB-bla ME-180 cells, beta-lactamase FRET ratio, 16 h; activation: stronger effect = higher value. A digest of the protocol: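 Human ME-180 cervical cells with an NF-kB-bla construct; compounds added via 23 nL pin transfer, DMSO as vehicle; incubation 16 hr. Reporter activity measured by FRET disruption.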

A short description of assay [17]: qHTS assay for small molecule disruptors of the mitochondrial membrane potential - 1 hr assay (AID 651754; calls by dose curve; also: nearly all actives have a fitted effect of over 35% in size; also: potency is read from the fitted curve at half-maximal effect). The note with it: series mostly up to 92.2 µM. A digest of the protocol: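 Loss of mitochondrial potential shifts the cationic dye from red mitochondrial aggregates to green cytoplasmic monomers. Cells (HepG2) are treated with compound for 1 hr before a 30 min dye incubation at 37C.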

For assay [18], the target named is Tumor necrosis factor (Homo sapiens) (UniProt P01375). Briefly: qHTS assay to identify small molecules that stimulate Tumor Necrosis Factor-alpha (TNF-alpha) secretion (AID 651757; active = well fitted curve in the direction sought with a large enough effect in the signal ratio; the % refers to the signal ratio; also: 0% is about no effect). Particulars: Human cells, HTRF 665/615 ratio; series mostly up to 92.2 µM. The essentials: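 Human monocytic THP-1 cells are plated, treated with compound and held at 37 C for 17 hrs. Labeled anti-TNF-alpha antibody mixture is then added; after 3 hr at room temperature, TR-FRET signal reports secreted TNF-alpha.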
Sequence of Tumor necrosis factor (Homo sapiens) (P01375 whole entry, looked up): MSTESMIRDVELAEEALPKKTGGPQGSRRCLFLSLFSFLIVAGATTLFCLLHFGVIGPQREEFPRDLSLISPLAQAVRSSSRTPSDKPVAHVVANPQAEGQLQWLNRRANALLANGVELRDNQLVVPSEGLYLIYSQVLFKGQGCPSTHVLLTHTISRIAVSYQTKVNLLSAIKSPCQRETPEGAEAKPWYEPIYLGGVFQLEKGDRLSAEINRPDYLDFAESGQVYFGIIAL

For assay [19], the target named is Nuclear receptor ROR-gamma (Homo sapiens) (UniProt P51449). The experiment in a line: qHTS assay for small molecule antagonists of the retinoid-related orphan receptor gamma (ROR-gamma) signaling pathway (AID 651802).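 Also: CHO cells with doxycycline-induced ROR-gamma expression; % is scaled to controls: 0 for no effect and ±100 for the full control effect; nearly all actives have a fitted effect of over 60% in size.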 Particulars: ROR-gamma antagonist cell reporter assay; series mostly up to 92.2 µM. The essentials: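 Steps: cells dispensed; compound or DMSO transferred by pin tool; doxycycline added to induce the ROR response element-driven luciferase; plates held 16hr at 37C; ONE-Glo added and luminescence measured.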
Sequence of Nuclear receptor ROR-gamma (Homo sapiens) (P51449 whole entry, looked up): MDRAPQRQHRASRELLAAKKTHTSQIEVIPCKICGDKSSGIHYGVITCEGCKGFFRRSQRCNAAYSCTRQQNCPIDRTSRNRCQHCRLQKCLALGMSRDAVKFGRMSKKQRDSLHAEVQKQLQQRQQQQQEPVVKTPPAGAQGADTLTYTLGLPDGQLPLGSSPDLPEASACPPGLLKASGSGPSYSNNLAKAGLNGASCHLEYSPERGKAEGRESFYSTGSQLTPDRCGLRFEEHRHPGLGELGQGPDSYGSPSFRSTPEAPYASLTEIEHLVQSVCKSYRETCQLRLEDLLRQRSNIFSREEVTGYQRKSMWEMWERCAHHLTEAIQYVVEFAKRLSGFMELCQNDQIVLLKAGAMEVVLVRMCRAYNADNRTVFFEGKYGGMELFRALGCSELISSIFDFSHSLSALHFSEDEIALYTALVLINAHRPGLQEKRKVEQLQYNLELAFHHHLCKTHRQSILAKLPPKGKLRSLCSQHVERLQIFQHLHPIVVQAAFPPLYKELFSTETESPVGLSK

Assay [20] in a line: qHTS assay for small molecule agonists of the antioxidant response element (ARE) signaling pathway measured by Nrf2-dependant transcriptional activity (AID 720636; active = well fitted curve in the direction sought with a large enough effect in the repeat runs; an effect the other way counts as inactive or inconclusive;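 also: HepG2 cells with an ARE-driven luciferase reporter; % of control where 0% means no effect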). The note with it: ARE-luc HepG2, Nrf2 luciferase reporter, 16 h; series mostly up to 92.4 µM. A digest of the protocol:
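Attachment 6 hr at 37 C, then compound versus DMSO vehicle for 16 hr in ARE-luc HepG2 cells (1% dialyzed FBS); luminescence recorded 30 min after ONE-Glo addition at room temperature.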

The values that follow come from PubChem BioAssay (NCATS).

Values joined by “and” are separate entries in the source; they are usually repeats but may differ in a detail not shown here. Equal values may be shown once. Inconclusive results are not listed. Active and inactive are the calls of the source. Unless noted, calls follow the shape of the dose curve; as a rule, active = well fitted curve in the direction sought with a large enough effect; inconclusive = small, poorly fitted or top-dose-only effect, or another doubt; inactive = no such curve, though single readings can be large; an effect the other way counts as inactive or inconclusive.

Sequence of Retinoic acid receptor RXR-alpha (Homo sapiens) (P19793 whole entry, looked up): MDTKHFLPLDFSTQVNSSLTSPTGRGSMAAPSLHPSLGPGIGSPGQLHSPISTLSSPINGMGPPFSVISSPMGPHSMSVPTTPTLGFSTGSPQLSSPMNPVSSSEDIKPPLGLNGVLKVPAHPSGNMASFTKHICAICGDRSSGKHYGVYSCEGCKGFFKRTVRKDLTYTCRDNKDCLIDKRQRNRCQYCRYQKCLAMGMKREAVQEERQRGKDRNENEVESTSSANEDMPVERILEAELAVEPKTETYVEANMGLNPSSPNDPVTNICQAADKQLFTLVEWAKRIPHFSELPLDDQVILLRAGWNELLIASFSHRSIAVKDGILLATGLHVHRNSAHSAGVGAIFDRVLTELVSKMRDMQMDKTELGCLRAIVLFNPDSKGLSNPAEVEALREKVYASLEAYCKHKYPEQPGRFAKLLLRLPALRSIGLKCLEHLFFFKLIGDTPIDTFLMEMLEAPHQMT

As to `CC(=O)/C=C/c1ccccc1`, the molecule was called inactive in assay [1], in assay [4], in assay [5], in [6], in [7] and in assay [10]. Further, the molecule was classed as inactive in [11], in [12] and in assay [18]. In addition, the activity change, negative = cytotoxicity was -5.72% (inactive) in [2] and -123% (active) in [3]. The Potency entry in assay [8], in assay [9], in assay [15], in assay [17], in assay [19] and in [20] was “inactive” throughout. Also, the max response was -5.45% in assay [13] and 11.5% (inactive) in assay [14]. Further, the activation in assay [16] is -1.47% (inactive).
For the molecule `COC1=CC(=O)OC(CCc2ccc3c(c2)OCO3)C1` (stereo not given), the molecule was classed as inactive in assay [1], in [4], in assay [6], in assay [12] and in assay [18]. Also, in assay [2], the activity change, negative = cytotoxicity is -20.1% (inactive). Besides, the Potency entry in [8], in assay [15], in assay [17], in assay [19] and in [20] was “inactive” each time. Besides, the activation in assay [16] is -0.795% (inactive).
As to `c1ccc(Nc2ccc3ccccc3c2)cc1`, the result in [1], in assay [5], in [7], in [10], in assay [11] and in assay [12] was inactive. The activity change, negative = cytotoxicity in assay [3] was -27% (inactive). Also, the Potency entry in [9] and in assay [19] was “inactive” throughout. In addition, the max response in [13] was -7.73% and -2.18%; in [14] it was 4.38% (inactive) and -18.9% (inactive). Further, the Potency in assay [15] was 25.1 µM (active); in assay [17], 37.6 µM (active). For the same molecule, in assay [16], the activation was 0.513% (inactive) and 2.05% (inactive).
As for `CCOC(=O)c1ccccc1N`, the molecule was classed as inactive in assay [1], in assay [4], in assay [5], in assay [6], in assay [7] and in assay [10]. Also, the outcome in [11], in assay [12] and in [18] was inactive. Further, the results for the activity change, negative = cytotoxicity in assay [2] and in [3] were 3.3% (inactive) and -0.518% (inactive), respectively. For the same molecule, the Potency result in assay [8], in assay [9], in assay [15], in [17], in assay [19] and in assay [20] was “inactive” throughout. Further, the max response is -2.66% in assay [13] and 10.1% (inactive) in [14].
With `c1ccc2c(c1)-c1cccc3cccc-2c13`, the activity change, negative = cytotoxicity was -25.7% (inactive) in assay [2] and -24% (inactive) in [3]. Besides, the result in assay [4], in [5], in assay [6], in [7], in assay [10] and in assay [11] was inactive. In addition, the result in assay [18] was inactive. Also, the Potency result in assay [8], in assay [9], in assay [19] and in [20] was “inactive” throughout. The max response in assay [13] is -3.55%; in assay [14], -2.14% (inactive). In addition, in assay [16], the activation was 0.379% (inactive).
Regarding `Oc1ccccc1Cl`, the molecule was called inactive in assay [1], in [4], in assay [5], in assay [6], in [7] and in assay [10]. Besides, the result in assay [11], in assay [12] and in [18] was inactive. The activity change, negative = cytotoxicity was -11.6% (inactive) in assay [2] and -20.7% (inactive) in assay [3]. Further, the Potency entry in [8], in assay [9], in [15], in assay [17] and in assay [20] was “inactive” in each case. Moreover, the max response in assay [13] is -10.5%; in assay [14], 10.4% (inactive). Besides, the activation in [16] is -1.13% (inactive).
